Assay outcomes: PubChem, several laboratories
A selection: hits, their analogues and other compounds. The true share with any hit is near 2.1%.
DUSP3 inh: inhibitors of human VHR1 phosphatase (DUSP3) | recombinant VHR phosphatase, pNPP absorbance | P51452 | hit rate 0.52% among 290,000 | inhibition, % at 13.3 µM; in the data active means inhibition above about 50%
Target sequence (P51452 whole entry, looked up): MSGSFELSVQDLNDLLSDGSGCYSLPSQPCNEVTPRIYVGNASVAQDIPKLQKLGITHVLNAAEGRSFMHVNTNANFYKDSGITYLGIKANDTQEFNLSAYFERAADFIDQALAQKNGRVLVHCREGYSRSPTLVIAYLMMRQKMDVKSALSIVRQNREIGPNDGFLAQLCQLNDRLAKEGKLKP
PrP UTR inh: suppresses PrP 5' UTR mRNA reporter expression. cell-based PrP 5' UTR mRNA reporter, plate reader. inhibition, % (no concentration beside the values). hit rate 0.35% among 340,000. AID 488862; in the data active means inhibition above about 52%
PfHsp40 rescue: rescue of PfHsp40-mediated yeast toxicity; growth rescue, % at 12.5 µM; hit rate 0.68% among 340,000; AID 504582; S. cerevisiae expressing PfHsp40, growth rescue, ATP luminescence; in the data active means growth rescue above about 28%, passing the limit was not always enough;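 further: yeast W303a lacking pdr1 and pdr3 grown in galactose medium; growth measured after three days at 30 °C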
MazF activator: MazEF (E. coli) toxin RNase activation; activation, % at 20 µM; hit rate 0.32% among 350,000; FAM/BHQ RNA-DNA oligo cleavage fluorescence, 5 h; in the data active means activation above about 50%
Target sequence (P0AE70 whole entry, looked up): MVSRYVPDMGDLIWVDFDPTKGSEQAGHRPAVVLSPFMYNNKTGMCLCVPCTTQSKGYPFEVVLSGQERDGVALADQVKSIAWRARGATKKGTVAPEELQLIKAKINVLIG
BJeLR viability: kills HRASV12-expressing BJeLR cells; hit rate 0.17% among 300,000; AID 1554; inhibition, % (concentration not given with the values); BJeLR (HRASV12) viability, CellTiter-Glo ATP luminescence, 48 h; in the data active means inhibition above about 50%
PrPC TRFRET: cell surface PrPC inhibition, primary TR-FRET screen | P04156 | TR-FRET read-out | inhibition, % at 13.8 µM | hit rate 0.43% among 370,000 | AID 720596; in the data active means inhibition above about 24%
Each line names hits and unclear results; the compound was inactive in the other large screens.

O=C(N/N=C/c1cn(-c2ccccc2)nc1-c1cc2ccccc2o1)c1ccncc1	PfHsp40 rescue 180
CCOC(=O)C1(Cc2cccc(Cl)c2)CCCN(C(=O)c2c(CC)noc2C)C1 (configuration not stated)	none
O=C(NCC1CCCO1)C1CCCN(S(=O)(=O)c2ccc(Cl)cc2)C1 (configuration not stated)	DUSP3 inh 50
CN1CCc2c(sc3c2C(=O)NC(c2ccccc2)N3)C1 (configuration not stated)	none
CC1COc2ccccc2N1S(=O)(=O)c1ccc(Cl)cc1 (configuration not stated)	PfHsp40 rescue 32
CN1CCN(C(=O)C2CCN(c3ncnc4c3nc3n4CCCCC3)CC2)CC1	none
C[C@H]1CN([C@@H](C)CO)C(=O)CCCn2nncc2CO[C@@H]1CN(C)S(=O)(=O)c1ccccc1	none (no result: DUSP3 inh, PrP UTR inh, PfHsp40 rescue, BJeLR viability)
NC(=O)c1nn(-c2ccccc2)c(=O)cc1O	none
Cc1ccc(S(=O)(=O)NCC2CCC(C(=O)NC3CCCCC3)CC2)cc1 (configuration not stated)	DUSP3 inh 58
NC(=O)N=Nc1c2[nH]c3ccccc3nc-2c2ccccc12	PfHsp40 rescue 45.3
CCOc1ccccc1OCC(=O)Nc1cc(C)on1	none (no result: DUSP3 inh, BJeLR viability)
Cc1cc(O)c(C(C)C)cc1N=Nc1ccccc1C(=O)O	none
O=C(NC1(C(=O)NC2CCCCC2)CCCCC1)c1ccc2c(c1)OCO2	DUSP3 inh 51.6
Cc1cc(C)c(C)c(C(=O)c2ccccc2C(=O)O)c1C	none
COc1ccc2c(c1)OC[C@H]1[C@H]2N2C(=O)c3cc(OC)c(OC)cc3NC(=O)[C@@]2(C)[C@H]1c1ccccc1	PfHsp40 rescue 43.7 (no result: DUSP3 inh, BJeLR viability)
CC1=NNC(=O)/C1=C\c1cn(-c2ccccc2)nc1-c1ccc(F)cc1	none (no result: PrPC TRFRET)
O=C(COC(=O)c1ccccn1)NC(=O)c1ccccc1	none (no result: DUSP3 inh, BJeLR viability)
COc1ccc(-c2cc(-c3c(O)c(OC)c4occc4c3OC)[nH]n2)cc1	none
Cc1cc(C)c2c(c1)c(C)cc1nnc(SCC(=O)c3cccs3)n12	MazF activator 74 (no result: PrPC TRFRET)
Cc1ccc(OCCNC(=O)[C@H]2O[C@@H](n3ccc(N)nc3=O)[C@H](O)[C@@H]2O)cc1C	none (no result: DUSP3 inh, PrP UTR inh, PfHsp40 rescue, MazF activator, BJeLR viability)
Cc1ccc(S(=O)(=O)N2CCCC(C(=O)N3CCN(c4ccccc4)CC3)C2)cc1 (configuration not stated)	PfHsp40 rescue 74
CN1CCc2c(sc3c2C(=O)NC(/C=C/c2ccco2)N3)C1 (configuration not stated)	MazF activator 66 (no result: DUSP3 inh)
COc1ccc(-c2cc(-c3c(O)c(OC)c4occc4c3OC)[nH]n2)cc1OC	PfHsp40 rescue 31
O=C(NC1CCCC1)C1CCN(C(=O)c2ccc(Cl)cc2Cl)CC1	none
COc1cc(N=Nc2ccccc2C(=O)O)ccc1O	none
Cc1ccc(Cn2nnc3c(=O)[nH]c(C4CCCN(S(=O)(=O)c5ccccc5)C4)nc32)cc1 (configuration not stated)	DUSP3 inh 50.9
C#CCOCCOCCOCCNc1nc(N2CCN(C(=O)Cn3cc(CCO)nn3)CC2)nc(N2CCN(C(=O)[C@H](CCCCN)n3cc(CC(C)O)nn3)CC2)n1 (some centres not stated)	none (no result: DUSP3 inh, BJeLR viability)
CC(=O)NC1=NN(C(C)=O)C(c2cccs2)S1 (configuration not stated)	PfHsp40 rescue 39.9
CCC(C)NC(=O)Nc1ccccc1F (configuration not stated)	none
CCOC(=O)C/C(C)=N/NC(=O)Nc1ccccc1	none
Cc1nn(-c2ccc3ccccc3c2)c(=O)c2ccccc12	none
Cc1cccc(NC(=O)CSc2nnc(C3CC3)n2CC2CCCO2)c1 (configuration not stated)	none
Nn1c(SCC(=O)NC2CCCCCC2)nnc1-c1ccco1	none (no result: DUSP3 inh, PrP UTR inh, PfHsp40 rescue, BJeLR viability)
CCOC(=O)[C@@]12CCC3=C1N(CCC3)C(=O)[C@H](CC(=O)N1CCSCC1)C2	none (no result: DUSP3 inh, PrP UTR inh, PfHsp40 rescue, MazF activator, BJeLR viability)
COc1ccc(Cn2c3nc4ccccc4nc3c3c(=O)n(Cc4ccco4)c(C)nc32)cc1	DUSP3 inh 91 (no result: PrP UTR inh, PfHsp40 rescue, MazF activator, BJeLR viability, PrPC TRFRET)
CC(=NNC(=S)Nc1ccccc1Cl)c1ccccn1	PfHsp40 rescue 200 (no result: DUSP3 inh, BJeLR viability)
O=c1c(C(c2ccc(Cl)cc2)c2c(O)nc3n(c2=O)CCS3)c(O)nc2n1CCS2	none
CCC1CCCCN1CC(=O)c1c(C)[nH]c2cc(C)ccc12 (configuration not stated)	DUSP3 inh 52
Cc1ccc([C@H]2C[C@@H](n3cc(-c4ccc(F)cc4)nn3)[C@H](O)CN2C(=O)c2cccs2)cc1	none (no result: DUSP3 inh, PrP UTR inh, PfHsp40 rescue, BJeLR viability)
COc1ccccc1N1CCN(Cc2ccc(C(=O)O)cc2)CC1	none
CC1(C)c2ccccc2N2CCC(=O)NC21/C=C/c1ccco1 (configuration not stated)	MazF activator 106
COc1ccc(OC)c(NC(=O)c2cccc(N3C(=O)C4C5C=CC(C6CC56)C4C3=O)c2)c1 (configuration not stated)	none
O=C(Nc1nnc(C2=COCCO2)o1)c1cccc(Br)c1	PfHsp40 rescue 59
Cc1ccc(N(Cc2cc3cc(C)ccc3[nH]c2=O)C(=O)c2cccs2)cc1	MazF activator 88.8
CN1CCN(C2CN(Cc3ccc([N+](=O)[O-])cc3)S(=O)(=O)C2)CC1 (configuration not stated)	none (no result: DUSP3 inh, PrP UTR inh, PfHsp40 rescue, BJeLR viability)
CCOC(=O)CSc1nnc(CSc2nc(N)c3c(C)c(C)sc3n2)n1-c1ccccc1	DUSP3 inh 54
CCCCCCCCCn1cc(C(C)=O)c(=O)[nH]c1=O	DUSP3 inh 50
Cc1cc(C(=O)N/N=C/c2ccc(-c3ccc([N+](=O)[O-])cc3C)o2)n[nH]1	MazF activator 75
O=C(/C(=N/N=C/c1ccc(O)c(O)c1O)c1ccccc1)c1ccccc1	PfHsp40 rescue 519.6
CCCCCCCNC(=O)C1(CC2CC(c3cccc(Br)c3)=NO2)CCN(C(=O)C2(C)CC2)CC1 (configuration not stated)	none (no result: DUSP3 inh, BJeLR viability)
CC(C)(C)c1ccc(OCc2ccc(C(=O)Nc3cccnc3)o2)cc1	PfHsp40 rescue 37
COc1ccccc1NS(=O)(=O)c1cc(NC(=O)Nc2ccccc2)ccc1N1CCCCC1	PfHsp40 rescue 46 (no result: BJeLR viability)
O=C(c1ccccc1C(F)(F)F)N1CCC(Oc2cccnc2)CC1	none (no result: DUSP3 inh, PrP UTR inh, PfHsp40 rescue, MazF activator, BJeLR viability)
CC(C)(C)Sc1ccc(/C=N/O)cc1[N+](=O)[O-]	none
Cc1nccc2c1[nH]c1ccccc12	none
CCOc1ccccc1Nc1nnc(SCC(=O)NC(=O)c2cccn2C)s1	none
O=C(NCCc1ccc(Cl)cc1)c1cccc(S(=O)(=O)N2CCCC2)c1	none (no result: DUSP3 inh, PrP UTR inh, PfHsp40 rescue, BJeLR viability)
Cc1cc(C)cc(OCC(=O)N(C)CC(=O)Nc2ccc(Cl)c(C(F)(F)F)c2)c1	PfHsp40 rescue 51 (no result: DUSP3 inh, BJeLR viability)
COc1ccc(Br)cc1/C=N/n1c(C)nc2ccccc2c1=O	DUSP3 inh 58.2
c1ccc(-c2ccc3c(c2)NCCN3)cc1	DUSP3 inh 52
CN1CCN(C(=O)C[C@H]2CC[C@H]3[C@@H](COC[C@@H](O)CN3C(=O)C3CCCC3)O2)CC1	none (no result: DUSP3 inh, PrP UTR inh, PfHsp40 rescue, MazF activator, BJeLR viability)
O=C(CN1C(=O)NC2(CCCCCCC2)C1=O)Nc1c(Cl)cccc1Cl	none (no result: DUSP3 inh, BJeLR viability)
COCCNC(=S)N1CCC(C(=O)c2ccc(C)cc2)CC1	PfHsp40 rescue 48.1
Cc1ccc(C(=O)NCCCNCCCNC(=O)c2ccc(C)nc2)cn1	none
O=C(CCCCCN1C(=O)C2C3C=CC(C3)C2C1=O)Nc1cc(F)cc(F)c1 (configuration not stated)	none (no result: DUSP3 inh, PrP UTR inh, PfHsp40 rescue, MazF activator, BJeLR viability)
CCC(C)OC(=O)c1cc(C)nc2c(Br)cc(Br)cc12 (configuration not stated)	DUSP3 inh 58.3
